KCNK3 inh: human KCNK3 channel inhibition, primary screen; CHO-KCNK3 thallium flux, FluxOR fluorescence; hits give low values; O14649; B-score at 10 µM; 340,000 compounds, 0.84% hits; AID 602410;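 active means B-score under library mean minus 4 SD, starting fluorescence ratio at most library mean plus 5 SD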;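 further: more negative B-score means stronger inhibition of thallium flux through KCNK3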
Kir21 inh: inhibitors of mouse Kir2.1 inward-rectifier potassium channel | P35561 | HEK293-Kir2.1, FluxOR thallium flux fluorescence; hits give low values | B-score at 10 µM | 310,000 compounds, 0.85% hits | AID 1672;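 active means fluorescence ratio B-score at or below minus 3 SD of library scores, with starting-brightness B-score within 2 SD, cut at about -4.2 in these data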;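 further: channel flux triggered by added potassium and thallium sulfate stimulus; B-score of peak minus minimum fluorescence over baseline after thallium stimulus; more negative B-score means stronger Kir2.1 block with less thallium influx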
Target sequence (P35561 whole entry, looked up): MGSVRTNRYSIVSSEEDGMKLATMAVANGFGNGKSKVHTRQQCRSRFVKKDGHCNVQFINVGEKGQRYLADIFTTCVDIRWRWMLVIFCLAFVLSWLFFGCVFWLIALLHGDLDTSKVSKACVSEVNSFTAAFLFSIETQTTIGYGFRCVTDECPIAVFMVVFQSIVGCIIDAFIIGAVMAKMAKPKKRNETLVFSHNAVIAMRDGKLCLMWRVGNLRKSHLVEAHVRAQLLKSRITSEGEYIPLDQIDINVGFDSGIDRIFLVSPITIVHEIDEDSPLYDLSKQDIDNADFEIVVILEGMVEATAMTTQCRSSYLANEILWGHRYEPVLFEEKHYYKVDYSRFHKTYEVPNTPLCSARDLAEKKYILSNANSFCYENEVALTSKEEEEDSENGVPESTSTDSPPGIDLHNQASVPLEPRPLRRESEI
ANO1 activ: mouse TMEM16A channel activation, primary screen | HEK293 TMEM16A/YFP-H148Q/I152L, iodide quench fluorescence; hits give low values | B-score at 10 µM | 340,000 compounds, 0.3% hits | Q8BHY3;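 active means fluorescence-ratio B-score plate-corrected deviation score at least 3 library SD below zero, with starting fluorescence score within 5 deviations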;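 further: channel opened by trigger with iodide after compound preincubation; score built on the fluorescence ratio of max minus min over baseline; more negative score means more quench and so TMEM16A activation or potentiation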
TMEM16A inh: inhibitors of mouse TMEM16A calcium-activated chloride channel. Q8BHY3. HEK293 TMEM16A/YFP iodide influx fluorescence, ionomycin. normalized B-score (activity score, 25-100; higher = stronger inhibition) at 10 µM. 310,000 compounds, 1.2% hits. AID 588511;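 active means ratio plate-corrected score three or more library SD toward inhibition, starting fluorescence score within five deviations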;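 further: score derived from kinetic fluorescence span divided by baseline fluorescence per well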
KCNK9 inh: blocks the human KCNK9 two-pore domain potassium channel. AID 488922. 310,000 compounds, 1.2% hits. B-score at 10 µM. HEK293 KCNK9, FluxOR thallium flux fluorescence; hits give low values;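 active means ratio B-score over 3 SD below the library mean, with starting fluorescence within 5 SD of its mean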;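 further: negative B-score means less thallium flux so channel inhibition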
* marks the source's active call; other numbers are inactive results; i = inactive; · = no result shown. Shown are actives, neighbours in structure and some others; about 3.5% of the full set was active somewhere.

SMILES | KCNK3 inh | Kir21 inh | ANO1 activ | TMEM16A inh | KCNK9 inh
COc1cccc(/C=N/NC(=O)NC2CCCCC2)c1O | i | 0.71 | i | i | i
COc1ccc(N2CCN(C(=O)CSc3nnc4n3C(C)(C)Cc3ccccc3-4)CC2)cc1 | i | -0.1 | i | 25* | i
CCCCn1nc2cc(C(=O)NCc3ccc(OC)cc3)ccc2c1OCC | i | -5.08* | i | i | i
Cn1cnc(C(=O)NCc2ccccc2)c1C(=O)NCc1ccccc1 | i | · | i | · | ·
COc1ccc(N2C(=O)c3ccccc3NC2c2ccc(OC)c(COc3ccccn3)c2)cc1 (configuration not stated) | i | 0.42 | i | i | i
COc1ccc2oc(=N)c(C(=O)Nc3cccc(C)c3C)cc2c1 | i | -0.55 | i | i | i
Cc1ccc(C2NC(c3ccc(C)cc3)C(C)C(=O)C2C)cc1 (configuration not stated) | i | -1.87 | i | i | -7.02*
CCOC(=O)C1(CCc2ccccc2)CCN(Cc2ccc(OC)cc2)CC1 | i | -5.22* | i | 25* | i
Cc1ccc(-c2cc(-c3ccccc3)nc(N/N=C/c3cccnc3)n2)cc1 | i | 1.03 | i | i | i
O=C(COC(=O)CC(c1ccccc1)c1ccccc1)NCc1ccccc1 | i | -5.81* | i | i | i
CCSc1nnc(NC(=O)c2cccc(S(=O)(=O)N(C)c3ccc(C)cc3)c2)s1 | i | 1.8 | i | 25* | i
Cc1cc(C)c(C#N)c(N2CCN(Cc3ccccc3)CC2)n1 | i | -4.54* | i | i | i
NC(=S)N/N=C1\CC(n2nnn(-c3cccc(Cl)c3)c2=S)C2COC1O2 (configuration not stated) | i | 0.5 | -5.65* | i | i
Cc1ccn2c(=O)nc(SCC(=O)Nc3ccc4c(c3)OCCO4)nc2c1 | i | 1.07 | i | i | i
O=[N+]([O-])c1ccc(N=Nc2ccc(O)cc2O)cc1 | i | 1.29 | i | 100* | i
O=C(NC1C2CCCC1CN(C1CC1)C2)c1ccc(Cl)cc1 (configuration not stated) | i | 0.01 | i | i | i
Cc1cc(/C=N/n2cnnc2)c(C)n1-c1ccc(OCc2ccc(Cl)cc2Cl)cc1 | i | 1.7 | i | 100* | i
COc1ccccc1CN=C1Nc2ccccc2CS1 | i | -13.1* | i | i | i
CC1CCN(CCOCCOc2ccccc2-c2ccccc2)CC1 | i | -5.49* | i | i | i
C=CCN1C(=O)S/C(=C/c2ccsc2)C1=O | i | -1.34 | i | i | i
COc1ccccc1OCCCCOc1ccccc1C(C)=O | i | -0.52 | i | 25* | i
COc1ccc(Cl)cc1NS(=O)(=O)c1cccc(C(=O)NCC(C)(C)N2CCOCC2)c1 | -8.97* | · | i | · | ·
Cc1nnnn1/C(=C\c1ccccc1)C(=O)OCC(=O)Nc1ccc(Cl)cc1F | i | -7.29* | i | i | i
CCC1(c2ccc(F)cc2)NC(=O)N(CC(=O)Nc2cc(C)on2)C1=O (configuration not stated) | i | · | -39.4* | · | ·
Fc1cccc(NCCc2c[nH]c3ccccc23)n1 | i | 0.99 | i | i | i
SMILES | KCNK3 inh | Kir21 inh | ANO1 activ | TMEM16A inh | KCNK9 inh
CC(NC(=O)Cn1cccc1C(=O)c1ccccc1)c1ccccc1 (configuration not stated) | i | -1.67 | i | i | i
CCCC(=O)Nc1cc(C)c(NC(=O)c2ccccn2)cn1 | i | -0.08 | i | i | i
O=C(Cc1ccccc1)NN1C(=O)C2C3C=CC(C3)C2C1=O (configuration not stated) | i | 0.85 | -37.8* | i | i
OC1(c2ccc(Br)cc2)CCN(Cc2cccc(Br)c2)CC1 | i | -10.9* | i | i | i
CC(C)C[C@H]1CN=C(Nc2ccccc2)N1CC1CCC(C(C)(C)C)CC1 (some centres not stated) | i | · | i | 100* | ·
Cc1ccc(S(=O)(=O)N2[C@@H](c3ccccc3)C(C(=O)O)=CC[C@H]2c2ccc(C(C)C)cc2)cc1 | i | · | i | 100* | ·
O=C(CN1CCCCC1)Nc1cc(Cl)ccc1Oc1ccccc1 | i | -3.32 | i | 100* | i
Cc1cccc(CN2CCCC(C(=O)c3ccc4c5c(cccc35)CC4)C2)n1 (configuration not stated) | i | -4.21* | i | i | i
CC(=O)NC(CC(=O)NC(C)c1ccc(Cl)cc1Cl)c1ccccc1 (configuration not stated) | i | 1.14 | -31.7* | i | i
CC(OC(=O)Cc1c[nH]c2ccccc12)C(=O)Nc1ccccc1F (configuration not stated) | i | -5.67* | i | i | i
CCN(Cc1ccccc1)S(=O)(=O)c1ccc(C(=O)N(CCCN(C)C)c2nc3c(C)c(C)ccc3s2)cc1 | i | -4.47* | i | i | i
COc1ccc(COCC(O)CN(Cc2ccco2)Cc2ccccc2O)cc1 (configuration not stated) | i | -6.69* | i | i | i
COc1ccc([C@@H]2[C@@H]3C(=O)N(C(C)(C)C)C(=O)[C@@H]3[C@]3(C)C(=O)N(c4cccc(F)c4)C(=O)N23)cc1 | i | 0.17 | i | i | i
O=C(CCl)c1ccc2c(c1)CCN2C(=O)C1CC1 | · | -5.68* | · | i | i
Cc1ccc(S(=O)(=O)Nc2ccc3c(c2)CC(=O)N([C@H](C)CO)C[C@@H](C)[C@H](CN(C)Cc2ccc(-c4ccccc4)cc2)O3)cc1 | i | · | i | · | ·
CCN(Cc1ccccc1)S(=O)(=O)c1ccccc1Br | i | · | · | · | ·
Cc1cccc(NS(=O)(=O)c2c(C(=O)N3CCOCC3)c(C)n(C)c2C)c1C | i | 1.05 | i | i | i
COC(=O)c1ccc(COC(=O)c2ccc(C)c(S(=O)(=O)N3CCCCC3)c2)cc1 | -9.17* | · | i | · | ·
CN(CC(=O)Nc1ccccc1Cl)CC(=O)N(C)c1c(N)n(Cc2ccccc2)c(=O)[nH]c1=O | i | · | i | · | ·
CCOC(=O)Cn1c(=O)n(CC(=O)OCC)c2ccccc21 | i | -1.18 | i | i | i
COc1ccc(S(=O)(=O)N2CCN(CC(=O)NCCc3cccs3)CC2)cc1 | i | · | i | · | ·
CCn1c(SCC(=O)N2CCCc3ccccc32)nc2cccnc21 | i | -4.87* | i | i | i
CCSC1=N/C(=C\c2ccc(C(=O)O)cc2)C(=O)S1 | i | -1.43 | i | i | i
O=C(N[C@@H](Cc1c[nH]c2ccccc12)C(=O)NC1CC1)c1ccccc1Cl | i | 0.81 | i | i | i
CCOc1ccc(C(=O)NCC(=O)NNC(=O)CN(C)S(=O)(=O)c2ccc(Cl)cc2)cc1OCC | i | · | i | · | ·

Source: PubChem (Johns Hopkins Ion Channel Center)
